Records with an inconclusive call do not appear. The source made the active and inactive calls. Unless noted, the call rests on the fitted dose curve; in most records, active means well fitted curve in either direction with a large enough effect (not every such curve was filed as active); inconclusive means small, poorly fitted or top-dose-only effect, or another doubt; inactive means flat fitted curve, though single readings scatter. Residues, ends and D or L forms follow the SMILES beside them.
Legend:
[1] = target: Lysosomal acid glucosylceramidase (Homo sapiens) (UniProt P04062); assay: Glucocerebrosidase-p2 (AID 348; in the data active means potency below about 10 µM; further: potency means the concentration at half of the fitted maximal effect); details: purified GBA, blue fluorogenic substrate, 40 min
How it was run: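 Normal human glucocerebrosidase (0.2 nM) with blue fluorogenic substrate (80 uM final) in citrate/phosphate pH 5.9 with 10mM sodium taurocholate, 0.01% tween-20; 40 min RT, NaOH/glycine stop; fluorescence Ex 365/Em 440; AC50 from a titration from 0.6 nM upwards.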

[2] = AP1 Signaling Pathway (AID 357); details: ME-180 AP-1-bla reporter, EGF-induced, beta-lactamase ratio, 5 h; at 7.69 µM (top of the series) unless noted; further: on the % scale 0 is the no-effect control and ±100 the full control effect
How it was run: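 Titration-series screen for positive or negative modulators of EC50 EGF-induced signaling in ME-180 cells carrying an AP-1-driven beta-lactamase reporter. After 5 hours at 37 degrees Celsius, CCF4 460nm/530nm emission ratio gave %Activity; AC50 values derived.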

[3] = NFAT Signaling Pathway (AID 444); details: Jurkat NFAT-bla M1, carbachol, beta-lactamase ratio, 5 h; at 7.69 µM (top of the series) unless noted;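 further: carbachol stimulus at about its EC50 of 1 µM final; on the % scale 0 is the no-effect control and ±100 the full control effect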
How it was run: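 Read-out: CCF4 FRET ratio (460 nm/530 nm) after 1 h RT dye loading, used for %activity and AC50 from titration series. Cells: Jurkat NFAT-β-lactamase/M1 line, treated with compound plus 1 uM carbachol for 5 h, 37 °C.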

[4] = Stat Signaling Pathway (AID 446); details: ME-180 (cervical carcinoma) SIE beta-lactamase reporter, IL-6 stimulated, 5 h; at 7.69 µM (top of the series) unless noted;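 further: ME-180 cervical cancer cells given 40 pM IL-6 alongside compound; SIE-controlled beta-lactamase reporter measured as 460/530 nm FRET emission ratio; on the % scale 0 is the no-effect control and ±100 the full control effect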
How it was run: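 Compound effects on IL-6-induced STAT reporter activity were measured in ME-180 cells. After overnight culture, cells were co-treated with 40 pM IL-6 for 5 hrs before beta-lactamase substrate loading at room temperature.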

[5] = target: Glucocorticoid receptor (Homo sapiens) (UniProt P04150); assay: GR-GFP Redistribution (AID 450;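 active means compounds whose dose series gives a full or clear partial fitted curve of increased nuclear translocation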; further: potency means the concentration at half of the fitted maximal effect); details: U2OS GR-GFP nuclear translocation, laser cytometry, 2 h
[6] = target: Glucocorticoid receptor (Homo sapiens) (UniProt P04150); assay: GR-EFC Redistribution (AID 451; calls by dose curve; further: potency means the concentration at half of the fitted maximal effect); details: CHO-K1 GR-EFC translocation, beta-gal luminescence, 2 h
How it was run: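 Translocation of GR-ED fusion to nuclear EA restores b-gal, read by luminescence after 1 h room-temperature detection. Engineered CHO-K1 biosensor cells, 1,000/well, exposed 2 h at 37 C to titrations up to 46 uM final.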

[7] = target: Mitogen-activated protein kinase 10 (Mus musculus) (UniProt Q61831); assay: JNK3 AlphaScreen Assay (AID 530); details: JNK3 lysate, c-Jun phosphorylation; series mostly up to 11.4 µM;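 further: kinase came from lysate of stimulated human HepG2 cells; signal reports phosphorylation of biotinylated GST-cJun 1-79 at Ser73 with 10 µM ATP; on the % scale 0 is the no-effect control and ±100 the full control effect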
How it was run: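 Kinase buffer: 20 mM Tris-HCl pH 7.6, 10 mM MgCl2, 1 mM DTT, 0.1 mM Na3VO4, 0.01% Tween-20; ATP 10 uM. Substrate biotin-GST-cJun(1-79), enzyme from activated HepG2 lysates. Detection by Ser73 phospho-antibody AlphaScreen.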

[8] = target: 3',5'-cyclic-AMP phosphodiesterase 4B (Homo sapiens) (UniProt Q07343); assay: qHTS Assay for Inhibitors of PDE-IV (AID 607; active means well fitted activation curve with a large enough effect in the main read-out, with a control signal flat, not every such curve was filed as active; further: % of control where 0% means no effect); details: HEK293 ACTOne CNG channel cells, membrane potential fluorescence; series mostly up to 22.9 µM
How it was run: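 ACTOne HEK293 cells carry a modified cAMP-gated CNG channel and express endogenous PDE4; plated 1000 cells/well, compounds up to 22.9 uM final. Membrane-potential dye fluorescence (ex 535/em 590) was read; parental cells received 10 uM forskolin + 100 uM RO 20-1724.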

Sequence of Lysosomal acid glucosylceramidase (Homo sapiens) (P04062 whole entry, looked up): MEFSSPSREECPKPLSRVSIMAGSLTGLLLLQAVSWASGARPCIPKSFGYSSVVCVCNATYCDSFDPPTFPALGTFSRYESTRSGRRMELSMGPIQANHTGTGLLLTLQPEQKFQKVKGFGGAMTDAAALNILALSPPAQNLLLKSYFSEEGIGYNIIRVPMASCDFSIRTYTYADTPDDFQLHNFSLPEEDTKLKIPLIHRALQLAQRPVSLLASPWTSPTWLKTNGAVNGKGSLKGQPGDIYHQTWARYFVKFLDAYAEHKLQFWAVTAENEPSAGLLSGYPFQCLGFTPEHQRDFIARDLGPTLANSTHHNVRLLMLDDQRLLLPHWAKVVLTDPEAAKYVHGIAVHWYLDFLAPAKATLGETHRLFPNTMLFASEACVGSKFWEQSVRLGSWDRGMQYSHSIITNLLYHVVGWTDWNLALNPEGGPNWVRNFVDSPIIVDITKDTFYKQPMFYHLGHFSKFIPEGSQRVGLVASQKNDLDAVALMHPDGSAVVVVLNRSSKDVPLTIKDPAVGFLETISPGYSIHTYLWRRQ
Sequence of Glucocorticoid receptor (Homo sapiens) (P04150 whole entry, looked up, the tested form may be a part): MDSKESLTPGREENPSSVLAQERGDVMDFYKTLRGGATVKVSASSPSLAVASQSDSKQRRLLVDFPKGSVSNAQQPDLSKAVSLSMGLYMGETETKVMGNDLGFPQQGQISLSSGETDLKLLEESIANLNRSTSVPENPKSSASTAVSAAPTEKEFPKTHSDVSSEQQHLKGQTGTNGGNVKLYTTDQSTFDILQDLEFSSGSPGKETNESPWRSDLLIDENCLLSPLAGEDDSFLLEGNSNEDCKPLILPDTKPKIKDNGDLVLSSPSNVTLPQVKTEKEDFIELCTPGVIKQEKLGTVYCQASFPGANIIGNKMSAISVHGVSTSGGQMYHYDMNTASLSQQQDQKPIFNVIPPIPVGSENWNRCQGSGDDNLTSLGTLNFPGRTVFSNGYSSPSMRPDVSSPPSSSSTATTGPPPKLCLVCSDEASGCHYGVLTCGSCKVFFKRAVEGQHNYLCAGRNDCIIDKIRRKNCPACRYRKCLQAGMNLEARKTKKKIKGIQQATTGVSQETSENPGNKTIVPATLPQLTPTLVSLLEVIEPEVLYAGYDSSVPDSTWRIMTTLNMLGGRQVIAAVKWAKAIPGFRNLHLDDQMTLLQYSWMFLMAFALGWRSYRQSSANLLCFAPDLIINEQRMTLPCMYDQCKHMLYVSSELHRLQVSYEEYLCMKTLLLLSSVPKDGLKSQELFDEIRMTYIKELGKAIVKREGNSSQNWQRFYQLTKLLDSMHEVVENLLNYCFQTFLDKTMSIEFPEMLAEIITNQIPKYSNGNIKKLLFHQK
Sequence of 3',5'-cyclic-AMP phosphodiesterase 4B (Homo sapiens) (Q07343 whole entry, looked up): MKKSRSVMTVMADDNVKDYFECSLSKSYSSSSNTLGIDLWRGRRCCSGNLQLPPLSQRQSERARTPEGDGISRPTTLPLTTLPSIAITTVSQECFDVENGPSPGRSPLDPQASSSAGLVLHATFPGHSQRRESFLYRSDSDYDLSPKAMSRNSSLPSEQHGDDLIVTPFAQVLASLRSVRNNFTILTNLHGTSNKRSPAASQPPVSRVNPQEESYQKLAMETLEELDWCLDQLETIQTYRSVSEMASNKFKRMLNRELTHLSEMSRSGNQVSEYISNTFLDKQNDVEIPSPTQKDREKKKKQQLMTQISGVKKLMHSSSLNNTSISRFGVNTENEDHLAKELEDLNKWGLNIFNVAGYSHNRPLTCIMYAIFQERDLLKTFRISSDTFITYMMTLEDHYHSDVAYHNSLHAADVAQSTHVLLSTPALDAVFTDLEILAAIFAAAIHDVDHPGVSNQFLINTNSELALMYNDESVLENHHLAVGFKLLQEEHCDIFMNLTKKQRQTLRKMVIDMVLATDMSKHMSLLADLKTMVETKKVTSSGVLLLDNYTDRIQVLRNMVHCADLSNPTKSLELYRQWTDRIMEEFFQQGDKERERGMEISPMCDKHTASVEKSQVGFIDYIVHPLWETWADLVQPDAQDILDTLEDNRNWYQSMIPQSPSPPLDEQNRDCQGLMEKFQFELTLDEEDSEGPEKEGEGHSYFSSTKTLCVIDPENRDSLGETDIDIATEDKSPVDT

c1ccc(CN2COc3c(ccc4c5c(ccc34)CN(Cc3ccccc3)CO5)C2)cc1
inactive: Potency [1] > 11.4 µM | activity change, negative = inhibition [2] -0.336% | activity change, negative = inhibition [3] 7.9% | activity, negative = inhibition [4] 8.56% | Potency [5] > 46 µM | Potency [6] > 9.22 µM | Potency [7] | Potency [8]

OCCSCc1cc(Cl)cc(Cl)c1O
inactive: Potency [1] > 11.4 µM | activity change, negative = inhibition [2] -3.03% | activity change, negative = inhibition [3] 14.2% | activity, negative = inhibition [4] 17.5% | Potency [5] > 46 µM | Potency [6] > 9.22 µM | Potency [7] | Potency [8]

Nc1nc(-c2ccccc2)c(CC(=O)O)s1
inactive: Potency [1] > 11.4 µM | activity change, negative = inhibition [2] 0.597% | activity change, negative = inhibition [3] 18.8% | activity, negative = inhibition [4] 0.225% | Potency [5] > 46 µM | Potency [6] > 9.22 µM | Potency [7] | Potency [8]

O=C(Nc1ccc(-c2cn3ccccc3n2)cc1)c1cc(Br)ccc1O
inactive: Potency [1] > 11.4 µM | activity change, negative = inhibition [2] -0.171% | activity change, negative = inhibition [3] 1.22% | activity, negative = inhibition [4] -0.935% | Potency [5] > 46 µM | Potency [6] > 9.22 µM | Potency [7] | Potency [8]

C=CCSc1nc2c(N)ncnc2n1[C@@H]1O[C@H](CO)[C@@H](O)[C@@H]1O
inactive: Potency [1] > 11.4 µM | activity change, negative = inhibition [2] 4.59% | activity change, negative = inhibition [3] 2.7% | activity, negative = inhibition [4] -1.09% | Potency [5] > 46 µM | Potency [6] > 9.22 µM | Potency [7] | Potency [8]

C[N+]1(CCN=C=NC2CCCCC2)CCOCC1
inactive: Potency [1] > 11.4 µM | activity change, negative = inhibition [2] 9.01% | activity change, negative = inhibition [3] -4.19% | activity, negative = inhibition [4] -0.107% | Potency [5] > 46 µM | Potency [6] > 9.22 µM | Potency [7] | Potency [8]

C[C@@H](NC(=O)C1(N)CCCC1)C(=O)O (HELM PEPTIDE1{[NC1(C(=O)[*:2])CCCC1].[dA]}$$$$V2.0)
inactive: Potency [1] > 11.4 µM | activity change, negative = inhibition [2] 5.64% | activity change, negative = inhibition [3] 15.7% | activity, negative = inhibition [4] 6.26% | Potency [5] > 46 µM | Potency [6] > 9.22 µM | Potency [7] | Potency [8]

CCOC(=O)c1c(O)[nH]c(=O)c(CC)c1C
inactive: Potency [1] > 11.4 µM | activity change, negative = inhibition [2] -5.14% | activity change, negative = inhibition [3] -3.29% | activity, negative = inhibition [4] 13.4% | Potency [5] > 46 µM | Potency [6] > 9.22 µM | Potency [7] | Potency [8]

O=C(O)CN1C(=O)O[C@@H](c2ccccc2)C1=O
inactive: Potency [1] > 11.4 µM | activity change, negative = inhibition [2] -1.65% | activity change, negative = inhibition [3] 11.5% | activity, negative = inhibition [4] -12.2% | Potency [5] > 46 µM | Potency [6] > 9.22 µM | Potency [7] | Potency [8]

NNC(=O)c1ccc(OCc2nc3ccccc3[nH]2)cc1
inactive: Potency [1] > 11.4 µM | activity change, negative = inhibition [2] -12.3% | activity change, negative = inhibition [3] 13.6% | activity, negative = inhibition [4] -6.78% | Potency [5] > 46 µM | Potency [6] > 9.22 µM | Potency [7] | Potency [8]

O=C(O)c1cccc(S(=O)(=O)NCCO)c1
inactive: Potency [1] > 11.4 µM | activity change, negative = inhibition [2] 5.38% | activity change, negative = inhibition [3] 3.24% | activity, negative = inhibition [4] -2.13% | Potency [5] > 46 µM | Potency [6] > 9.22 µM | Potency [7] | Potency [8]

COc1nc(Cl)nc(Cl)c1Cl (tested in a mixture with another compound)
inactive: Potency [1] > 11.4 µM | activity change, negative = inhibition [2] 2.89% | activity change, negative = inhibition [3] 3.88% | activity, negative = inhibition [4] 7.12% | Potency [5] > 46 µM | Potency [6] > 9.22 µM | Potency [7] | Potency [8]

NS(=O)(=O)c1ccc(NCc2cnc3ccccc3c2)cc1
inactive: Potency [1] > 11.4 µM | activity change, negative = inhibition [2] -2.59% | activity change, negative = inhibition [3] 13.4% | activity, negative = inhibition [4] 0.424% | Potency [5] > 46 µM | Potency [6] > 9.22 µM | Potency [7] | Potency [8]

O=C(O)CCNCC(=O)O
inactive: Potency [1] > 11.4 µM | activity change, negative = inhibition [2] 2.01% | activity change, negative = inhibition [3] 0.769% | activity, negative = inhibition [4] -2.35% | Potency [5] > 46 µM | Potency [6] > 9.22 µM | Potency [7] | Potency [8]

O=S1(=O)CCN(Cc2ccccn2)CC1
inactive: Potency [1] > 11.4 µM | activity change, negative = inhibition [2] 0.374% | activity change, negative = inhibition [3] 13% | activity, negative = inhibition [4] -10.3% | Potency [5] > 46 µM | Potency [6] > 9.22 µM | Potency [7] | Potency [8]

CC(C)c1cc(CN(C)C)c(O)c(C(C)(C)C)c1
inactive: Potency [1] > 11.4 µM | activity change, negative = inhibition [2] 1.46% | activity change, negative = inhibition [3] -5.67% | activity, negative = inhibition [4] -8.11% | Potency [5] > 46 µM | Potency [6] > 9.22 µM | Potency [7] | Potency [8]

NC(N)=NC(N)=Nc1ccc(C(=O)O)cc1
inactive: Potency [1] > 11.4 µM | activity change, negative = inhibition [2] 7% | activity change, negative = inhibition [3] 6.33% | activity, negative = inhibition [4] 16.2% | Potency [5] > 46 µM | Potency [6] > 9.22 µM | Potency [7] | Potency [8]
